Compound activity deposited in PubChem by Broad Institute.
PrP UTR inh = inhibition of PrP 5' UTR reporter expression; 0.35% of 340,000 active; inhibition, % (concentration not given with the values); cell-based PrP 5' UTR mRNA reporter, plate reader; AID 488862; in the data active = inhibition above about 52%
BH1578 lux ind = inducers of Vibrio cholerae quorum light production without autoinducers; V. cholerae BH1578 lux reporter, luminescence, 6 h; activation, % at 18.7 µM; 0.16% of 350,000 active; AID 588436; in the data active = activation mostly above about 9.7%, no sharp cut-off
Mtb UGM inh = Mtb UDP-galactopyranose mutase inhibition; purified UGM, fluorescence polarization probe displacement; 0.06% of 320,000 active; P9WIQ1; inhibition, % at 10 µM; in the data active = inhibition above about 10%, passing the limit was not always enough
Target sequence (P9WIQ1 whole entry, looked up): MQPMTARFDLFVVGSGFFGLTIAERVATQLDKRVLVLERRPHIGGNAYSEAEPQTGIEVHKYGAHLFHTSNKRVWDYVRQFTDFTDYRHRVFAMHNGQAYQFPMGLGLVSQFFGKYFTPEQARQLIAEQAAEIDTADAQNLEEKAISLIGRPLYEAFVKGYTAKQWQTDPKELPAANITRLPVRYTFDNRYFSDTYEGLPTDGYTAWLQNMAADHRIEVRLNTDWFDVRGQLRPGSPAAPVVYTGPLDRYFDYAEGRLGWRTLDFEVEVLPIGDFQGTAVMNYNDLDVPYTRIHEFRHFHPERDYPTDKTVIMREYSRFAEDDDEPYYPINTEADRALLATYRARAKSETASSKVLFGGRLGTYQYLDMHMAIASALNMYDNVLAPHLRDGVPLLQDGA
Y pestis TopoI = inhibitors of Yersinia pestis topoisomerase I | 0.064% of 360,000 active | activity, % at 10 µM | AID 504884 | Y. pestis Topo-I cleavage product accumulation, plate reader; in the data active = activity above about 50%, passing the limit was not always enough
TcdB GH inh = blocks C. difficile toxin B glycohydrolase activity | P18177 | TcdB glycohydrolase enzymatic assay, plate reader | inhibition, % at 9.99 µM | 0.24% of 350,000 active; in the data active = inhibition above about 10%
A number is an active result; - = inactive; . = not tested or not shown; + = active, no number. In the library only some 0.65% were active in any assay of this set; here they are far more common.

SMILES | PrP UTR inh | BH1578 lux ind | Mtb UGM inh | Y pestis TopoI | TcdB GH inh
Oc1cc(O)cc(/C=C/c2ccc(O)c(O)c2)c1 | - | - | - | - | 10
COCC(=O)N(C)C[C@@H]1Oc2ncc(C#CC3(O)CCCC3)cc2C(=O)N([C@@H](C)CO)C[C@H]1C | . | . | . | . | -
Cc1nc2ccccc2c(=O)n1NC(=O)c1ccc(Cl)c(Cl)c1 | - | 328 | - | - | -
COc1ccccc1N1N=C(C(=O)c2ccccc2)C2C(=O)N(c3ccc(Br)cc3)C(=O)C21 (stereo not given) | . | - | 31 | - | -
Cc1cc(C)c(C)c(OCc2nc(-c3cccnc3)no2)c1 | - | - | - | - | .
C/C=C/c1ccc(O)c(OC)c1 | - | - | - | - | -
CCCn1c(=O)[nH]c(=O)c2c1nc(-c1ccc(C#N)cc1)n2CCOC | - | - | - | - | -
COC(=O)Cc1ccc(NC(=S)NCc2ccc(OC)cc2)cc1 | - | - | - | - | 23
COc1ccc2nc3ccccc3nc2c1NC(=O)c1ccc(Cl)cc1Cl | - | - | 37 | - | .
O=C(NC(=S)NNS(=O)(=O)c1ccccc1)c1cccnc1 | - | - | - | - | 11
COC(=O)c1ccc(C2C(Oc3ccc(OC)cc3)C(=O)N2CCc2ccc(F)cc2)cc1 (stereo not given) | - | - | - | 67 | .
Cc1ccc(CNC(=O)Nc2cccc(C)c2)cc1 | - | - | - | - | 11
Cc1cccc(OC(=O)c2cccnc2)c1 | - | - | - | - | .
Cc1ccc(-c2nnc3n2N=C(c2ccccc2Br)CS3)cc1 | - | - | - | 59 | .
O=C(O)c1cc(-c2ccccc2Cl)n(-c2cccc(Cl)c2)n1 | - | - | - | - | 13
COC(=O)c1cc(=O)c2cccc(OC)c2[nH]1 | - | - | - | - | -
CCCCNC(=O)C1CCN(S(=O)(=O)c2c(C)noc2/C=C\c2ccc(OC)cc2)CC1 | - | - | - | - | 85
Oc1cc(O)cc(-c2cc3ccc(O)cc3o2)c1 | - | - | - | - | -
CCCNC(=O)N1CC[C@@H]2[C@@H](CO)N(C)c3ccc(-c4ccc(F)cc4)cc3[C@@H]21 | . | . | . | . | 12
O=C(COC(=O)c1ccc(O)cc1)NC1CCCCCCC1 | . | - | . | - | -
Cc1cc(C)nc(SCC(=O)c2ccc(O)c(O)c2)n1 | - | - | - | - | 11
CCCNC(=O)C[C@H]1CC[C@@H]2[C@H](COc3ccc(NC(=O)c4ccc(Cl)cc4)cc3C(=O)N2C)O1 | . | . | . | . | 15
CCC(=O)c1cn(CC(=O)Nc2cccc(C)c2C)c2ccccc12 | - | - | - | - | 14
CCCCCCc1cc2cc(S(=O)(=O)c3ccc(Cl)cc3)c(=O)oc2cc1O | - | - | - | - | -
CCN(CC)c1ncnc2scc(C3COc4ccccc4O3)c12 (stereo not given) | - | - | - | 53 | .
SMILES | PrP UTR inh | BH1578 lux ind | Mtb UGM inh | Y pestis TopoI | TcdB GH inh
O=C(c1ccccn1)N1C[C@H]2[C@@H](c3ccccc31)[C@H](CO)N2C(=O)Cc1ccccc1 | . | . | . | . | -
O=C(c1ccccc1)N1CC2(C1)[C@H](c1ccccc1)[C@@H](CO)N2Cc1cccnc1 | . | . | . | . | -
Cc1nc2cc(C(=O)O)ccc2n1-c1ccc(F)cc1F | - | - | - | - | .
Cc1cc(C)c2cc(C(c3nnnn3C3CCCC3)N3CCOCC3)c(=O)[nH]c2c1 (stereo not given) | - | - | - | - | .
Cc1ccc(N/C(N)=N/c2nc(C)cc(C)n2)cc1 | - | - | . | - | .
CC(C(=O)O/N=C(\N)c1ccccn1)c1ccc([N+](=O)[O-])cc1 (stereo not given) | - | - | - | - | -
Cc1cccc(C(=O)NNC(=O)c2ccc(Cl)cc2)c1O | - | 50 | - | - | .
Cc1ccc(C)c(CN2C(=O)COc3ccc(C(=O)c4ccccc4C(=O)O)cc32)c1 | - | - | - | - | 14
O=C(O)c1nn(CCOc2cccc(Br)c2)c(=O)c2ccccc12 | - | - | - | 52 | -
O=C(C[C@H]1C=C[C@H](NC(=O)Nc2cc(F)ccc2F)[C@H](CO)O1)NCc1ccncn1 | . | . | . | . | -
Cc1[nH]nc(-c2ccc(O)cc2O)c1Oc1ccccc1 | - | - | - | - | 11
Cc1ccccc1-n1ncc2c1CC(C)(C)CC2NC(=O)CCC1=NNC(=O)CC1 (stereo not given) | - | - | - | - | -
Oc1ccc(Nc2nc(Cl)nc(NCc3ccco3)n2)cc1 | - | - | - | - | 13
Cc1cccc(OCC(O)Cn2ccnc2C)c1 (stereo not given) | - | - | - | 66 | -
Cc1ccccc1NC(=O)NC1CCS(=O)(=O)C1 (stereo not given) | - | - | - | - | -
Cc1cc(C)c(OCC(O)CN2CCN(C(=O)c3ccccc3)CC2)c(C)c1 (stereo not given) | - | - | - | - | -
COc1cc(CN2CC3(CN(S(=O)(=O)c4cn(C)cn4)C3)c3c(n(C)c4cc(OC)ccc34)[C@@H]2CO)cc(OC)c1 | . | . | . | . | -
O=C(c1ccc2c(c1)OCO2)N1CC(=O)N2[C@H](CO)[C@H](c3ccc(C#CCC4CCCC4)cc3)[C@@H]2C1 | . | . | . | . | -
O=C(COC(=O)CNS(=O)(=O)c1ccc2ccccc2c1)Nc1ccccc1Sc1ccccc1 | - | - | - | 62 | -
Cc1cnc(C(=O)OCC(=O)Nc2ccc(OCc3ccccc3)cc2)cn1 | - | - | - | - | 13
CCC(C)NC(=O)CSc1nnc(-c2cc(-c3ccc(C)cc3)nc3ccccc23)n1N (stereo not given) | - | 40 | - | - | .
Cc1cc(C)c2c(=O)n3c(nc2c1)C(Cc1ccc(O)cc1)NC(=O)c1cc2ccccc2cc1-3 (stereo not given) | . | - | . | 59 | -
COc1cc2c(cc1N)-c1ccc(N)cc1C2=O | . | - | . | - | 20
C[C@H]1CN([C@@H](C)CO)C(=O)c2cccc(NC(=O)C3CCCCC3)c2O[C@@H]1CN(C)Cc1ccc(C(=O)O)cc1 | . | . | . | . | -
COCCNC(=S)N(CCO)Cc1cc2cc3c(cc2[nH]c1=O)OCO3 | - | - | - | - | -
SMILES | PrP UTR inh | BH1578 lux ind | Mtb UGM inh | Y pestis TopoI | TcdB GH inh
O=C(C1CCC1)N1CCCCN2[C@@H](CO)[C@H](c3ccc(C#CC4CCCC4)cc3)[C@@H]2C1 | . | . | . | . | -
C[C@H](CO)N1C[C@H](C)[C@@H](CN(C)S(=O)(=O)c2cn(C)cn2)Oc2cc(C3=CCCC3)ccc2S1(=O)=O | . | . | . | . | -
CCCN(C(=O)CN1C(=O)NC2(CCCCCC2)C1=O)C1CCS(=O)(=O)C1 (stereo not given) | - | - | - | - | .
CN(C)CC(=O)N[C@H]1CC[C@H](CCNC(=O)Nc2ccc(C(F)(F)F)cc2)O[C@H]1CO | . | . | . | . | -
CC(C)c1ccc(-c2nnn(CCC(=O)O)n2)cc1 | 73 | - | - | - | .
CCN(C(=O)CN1C(=O)NC2(CCC(C)CC2)C1=O)C1CCCCC1 (stereo not given) | . | - | . | - | 14
C[C@@H]1CN([C@H](C)CO)C(=O)Cc2cc(NC(=O)Cc3ccccc3)ccc2O[C@H]1CN(C)S(=O)(=O)c1ccccc1 | . | . | . | . | -
Cc1ccc(C(=O)Nc2ccc(O)cc2C(=O)O)cc1C | - | - | - | - | 20
